Bioassay records (PubChem)
p53ts 39C kill – qHTS Screen for Compounds that Selectively Target Cancer Cells with p53 Mutations: Cytotoxicity of p53ts Cells at the Nonpermissive Temperature. H1299-p53A138V viability at 39C, ATP luminescence, 24 h. actives 1.5% (n = 130,000). Potency, µM (highest dose often 46.1 µM), actives largely listed as cytotoxic; note: nearly all actives have a fitted effect of over 55% in size
Luciferase inh – qHTS Assay for Inhibitors of Firefly Luciferase; Luciferin 4-monooxygenase (Photinus pyralis), P08659; purified firefly luciferase, luminescence, 8 min; actives 2.2% (n = 72,000); Potency, µM (series often up to 57.1 µM), most hits filed as inhibitors; note: nearly all actives have a fitted effect of over 40% in size
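Firefly luciferase (PKLight detection mix) with 10 uM ATP in pH 7.2 imidazole buffer (KCl, MgCl2, Tween 20, BSA). Compounds tested across a concentration series (qHTS). Luminescence read after 8 min at ambient temperature.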
IMPase inh – qHTS Assay for Identifying the Cell-Membrane Permeable IMPase Inhibitors. Inositol monophosphatase 1 (Rattus norvegicus), P97697. CHO-M1 cells, IP1 accumulation, HTRF TR-FRET ratio. inhibition (IP1 accumulation), % at 46.1 µM. 120,000 tested, under 10 active. AID 901, 2007; active = well fitted curve in the direction sought with a large enough effect in the signal ratio, not every such curve was filed as active; inconclusive = small, poorly fitted or top-dose-only effect, or a change in a side signal; inactive = no such curve, though single readings can be large or run the other way; the % refers to the signal ratio;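 note: cells stimulated with carbachol in lithium chloride buffer; higher means more IMPase inhibition seen as more IP1 and lower FRET ratio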
Target sequence (P97697 whole entry, looked up): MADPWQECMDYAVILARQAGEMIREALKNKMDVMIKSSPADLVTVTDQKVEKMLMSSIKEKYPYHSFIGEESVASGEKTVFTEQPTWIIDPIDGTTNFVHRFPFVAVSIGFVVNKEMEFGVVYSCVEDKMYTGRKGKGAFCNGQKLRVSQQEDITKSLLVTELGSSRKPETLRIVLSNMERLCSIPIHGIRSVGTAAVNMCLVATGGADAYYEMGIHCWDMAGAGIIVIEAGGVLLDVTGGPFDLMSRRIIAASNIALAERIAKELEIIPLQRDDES
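Seeded CHO-M1 cells were dosed with compound at up to 46 uM, stimulated with carbachol for 30 min, then lysed in IP-One detection reagents. Higher IP1 lowers the TR-FRET signal.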
IkB sig inh – IkB Signaling | ABC-DLBCL IkBa-CBG/CBR dual luciferase ratio, 4 h; response scale: scaled: untreated 0%, proteasome inhibitor 100% | Potency, µM (doses to about 57.1 µM) | actives 0.04% (n = 110,000); active = well fitted curve in the direction sought with a large enough effect in the signal ratio, not every such curve was filed as active; inconclusive = small, poorly fitted or top-dose-only effect, or a change in a side signal; the % refers to the signal ratio;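 note: the direction sought is a rising ratio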
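Luminescence ratio of IκBα-fused green versus native red beetle luciferase in OCI-Ly3 cells, 4 h post-doxycycline with compound; red signal alone, scaled from basal (0%) to zero light (-100%), flagged nonspecific or cytotoxic effects.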
p53ts 32C kill – qHTS Screen for Compounds that Selectively Target Cancer Cells with p53 Mutations: Cytotoxicity of p53ts Cells at the Permissive Temperature. H1299-p53A138V at 32C, ATP luminescence viability, 24 h. Potency, µM (highest dose often 46.1 µM), hits mostly cytotoxic. actives 0.93% (n = 130,000). AID 924, 2007; note: nearly all actives have a fitted effect of over 55% in size
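Viability by ATPlite luminescence after 24 h compound treatment (up to 46 uM) at the permissive 32C. Cells are H1299 carrying p53 A138V. Scale runs from DMSO basal to 100 uM tamoxifen as full kill; AC50 from Hill fits.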
Peg3 imprint – qHTS Assay for Compounds that Induce Erasure of Genomic Imprints; Potency, µM (highest dose often 60.7 µM), most hits filed as activators; actives 0.02% (n = 110,000); mouse ES Peg3-LacZ reporter, beta-gal luminescence, 40 h
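Imprint erasure is scored as LacZ activity from the silenced maternal Peg3 allele in feeder-free female ES cells cultured 40 h with LIF. Luminescence is normalized to in-plate negative controls and fitted to the Hill equation.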
A number is an active result; – = inactive; ? = inconclusive; · = no result shown; ! = a repeat was not active; [ ] = dose if it differs, or a comment. Many of the other results were omitted from the sample, so hits are more common in it than they were. Unless noted, calls come from the whole dose curve; as a rule, active = well fitted curve in the direction sought with a large enough effect; inconclusive = small, poorly fitted or top-dose-only effect, or another doubt; inactive = no such curve, though single readings can be large; an effect the other way counts as inactive or inconclusive.

SMILES | p53ts 39C kill | Luciferase inh | IMPase inh | IkB sig inh | p53ts 32C kill | Peg3 imprint
O=C(Nc1nc2c(s1)CCCC2)c1cccs1 | 10µM | 5.01µM | – | ? | 10µM | ·
O=C(OCC(=O)N1CCc2ccccc21)c1ccccc1 | – | 20µM | – | ? | – | –
COC(=O)c1ccc(OC)c(CN2CCCN(Cc3ccc(C)cc3)S2(=O)=O)c1 | – | · | · | – | – | –[10.9 µM]
Cc1cc(N2CCN(C)CC2)nc2ccc(NC(=O)Nc3cccc(Cl)c3)cc12 | 25µM | · | · | – | ? | –[10.9 µM]
CCSc1nnc(NC(=O)c2cccc(OCc3c(C)noc3C)c2)s1 | – | – | – | ? | – | –
COc1ccc2c(c1)Cc1sc(NC(C)=O)nc1-2 | – | 13µM | – | – | – | –
Cc1ccc(-n2c(=O)c3ccc(C(=O)NCc4ccccc4Cl)cc3n(CC(=O)Nc3ccc(C)cc3C)c2=O)cc1 | ? | · | · | ? | ? | –[10.9 µM]
CN(C)c1cccc(C(=O)Nc2cccc(F)c2)c1 | – | 15.8µM | – | ? | ? | –
COC(=O)CCC(=O)Oc1ccc(OC(=O)CCC(=O)OC)cc1 | – | – | · | – | – | 5.01µM
COC(=O)CCn1nnc(-c2cccs2)n1 | – | – | – | – | – | –
Cc1ccc(S(=O)(=O)N(CC(=O)O)c2cccc(Cl)c2)cc1 | – | · | · | · | – | ·
O=C(Nc1cc2ccc(O)cc2oc1=O)c1ccccc1 | 7.9µM | · | · | – | ? | –[10.9 µM]
CC1CCCCN1c1nc(-c2ccc(C(C)(C)C)cc2)nc2ccccc12 (stereo unspecified) | 10µM | · | – | – | 10µM | –[10.9 µM]
CN(C)C(=O)CSc1nnc2sc3ccccc3n12 | – | – | – | – | – | –
Cn1c(CN2CCCCC2)nc2cc(NC(=O)c3cccc(Br)c3)ccc21 | – | · | – | ? | – | –[10.9 µM]
Clc1ccccc1C(c1ccccc1)(c1ccccc1)n1ccnc1 | 25µM! | – | – | – | – | –
Clc1ccc(CCNc2nc3cc(Cl)c(Cl)cc3n3cnnc23)cc1 | – | · | – | ? | – | –[10.9 µM]
COc1ccc2nc(NC(=O)c3ccoc3C)sc2c1 | ? | 3.16µM | – | ? | 7.94µM | –
Cc1cc(C)cc(Nc2cc(C(=O)NCCCN(C)C3CCCCC3)c3ccccc3n2)c1 | 7.94µM | · | · | ? | ? | –[10.9 µM]
O=C1OC(c2cc(I)c(O)c(I)c2)(c2cc(I)c(O)c(I)c2)c2ccccc21 | · | · | · | · | · | –
CC(=NC1CCCCC1)C1=C(O)c2ccccc2C1=O | ? | 7.94µM | – | ? | ? | –
CN(C)c1ccc(C2N([C@H](C#N)c3ccc(N(C)C)cc3)CCCN2[C@@H](C#N)c2ccc(N(C)C)cc2)cc1 (stereo partly specified) | –[9.22 µM] | –[11.4 µM] | · | –[11.4 µM] | –[9.22 µM] | –[10.9 µM]
Cc1ccc(-n2c(SCC(=O)NCc3ccccc3)nc3n[nH]c(C)c3c2=N)cc1Cl | 20µM | · | · | – | – | –[10.9 µM]
CCc1ccc(S(=O)(=O)c2nnn3c2nc(Nc2ccc(NC(C)=O)cc2)c2sccc23)cc1 | 13µM | · | · | – | ? | –[10.9 µM]
CC1CCN(C(=O)CSc2c3c(nc4ccc(Cl)cc24)CCCC3)CC1 | ? | · | · | ? | ? | –[10.9 µM]
SMILES | p53ts 39C kill | Luciferase inh | IMPase inh | IkB sig inh | p53ts 32C kill | Peg3 imprint
CC(C)=CCC/C(C)=C/CO/N=C1/C[C@@H](O)[C@@H](O)[C@@H]2[C@@H]3C(=O)N(C(C)(C)C)C(=O)[C@H]3CC[C@@H]12 | –[9.22 µM] | –[11.4 µM] | · | · | –[9.22 µM] | ·
CCOc1ccccc1NC(=O)c1ccccc1-c1nc(-c2ccccc2OC)no1 | – | 25.1µM | – | ? | – | –
Cc1ccc(NC(=O)c2ccc3ccccc3n2)nc1 | ? | 6.3µM | – | ? | 13µM | –
N#C/C(=C\c1ccc(O)c(O)c1)C(=O)OCCc1cccs1 | – | – | – | – | – | –
Cc1ccc2c(c1)c1c(c(=O)n(-c3cccc(Cl)c3)c(=O)n1CC(N)=O)n2C | – | · | · | – | – | –[10.9 µM]
C[C@@]12C=Cc3occc3C1CC[C@@]13C[C@@H](CCC12)[C@@](O)(CO)C3 (stereo partly specified) | · | · | · | · | · | –
COc1ccccc1-c1cncnc1NCCNC(C)=O | – | –[2.29 µM] | · | –[11.4 µM] | – | ?
Cc1ccnc(N(C(=O)c2cccs2)C(=O)c2cccs2)c1 | 13µM | – | – | – | ? | –
CCCCC(CC)CNC(=O)CN(C)S(=O)(=O)c1ccc2c(c1)c(=O)n(C)c(=O)n2C (stereo unspecified) | – | · | · | – | – | –[10.9 µM]
COC(=O)c1ccccc1NC(=O)c1cc2ccccn2n1 | ? | · | · | ? | – | –[10.9 µM]
COc1ccc(NC(=O)CCCS(=O)(=O)c2nc(-c3ccc(OC)c(OC)c3)cc(C(F)(F)F)n2)cc1OC | 2.5µM | · | · | ? | ? | –[10.9 µM]
Cc1ccc2[nH]cc(C(c3ccccc3)c3ccc(C)s3)c2c1 (stereo unspecified) | 13µM | · | · | ? | ? | –[10.9 µM]
Clc1ccc(-c2cn3nc4c(nc3n2)CCCC4)cc1 | · | · | – | · | · | ·
CC(C)CO/N=C1/C[C@@H](O)[C@@H](O)[C@@H]2[C@@H]3C(=O)N(c4cccc(Oc5ccccc5)c4)C(=O)[C@H]3CC[C@@H]12 | –[9.22 µM] | –[11.4 µM] | · | · | –[9.22 µM] | ·
Cn1cccc1-c1nc2ccc(NC(=O)c3ccco3)cc2[nH]1 | – | ? | – | ? | – | –
CC1CCC/C(=C\Nc2ccc3c(c2)OCO3)C1=O (stereo unspecified) | – | 10µM | – | – | – | –
CC(C)(C)NC(=O)c1ccccc1-c1nc(-c2ccccc2Cl)no1 | – | 20µM | – | – | – | –
Cc1cc(C(=O)CN2C(=O)C3CC=CCC3C2=O)c(C)n1-c1ccccc1 (stereo unspecified) | 13µM | 4µM | – | – | 10µM | –
c1ccc(-c2cnc(-c3ccc(-c4ncc(-c5ccccc5)o4)cc3)o2)cc1 | –[9.22 µM] | –[11.4 µM] | · | –[11.4 µM] | –[9.22 µM] | –[10.9 µM]
CCN(CC)c1ccc(C(=O)Nc2cccc(F)c2)cc1 | ? | 10µM | – | – | 12.6µM | –
Cc1cc2c(cc1Cl)C(c1ccc3c(c1)OCO3)CC(=O)O2 (stereo unspecified) | · | · | · | · | · | –
CCCc1nn2c(=O)cc(COC(=O)c3ccccc3NC(=O)c3ccc(OCC)cc3)nc2s1 | 10µM | · | · | – | – | –[10.9 µM]
Cc1cc(C)c(Cn2c(C(O)c3ccccc3)nc3ccccc32)c(C)c1 (stereo unspecified) | 3.16µM | · | · | ? | – | –[10.9 µM]
CC(=O)c1ccc(NC(=O)c2ccc(-c3ccc(Cl)cc3)o2)cc1 | – | · | – | – | ? | –[10.9 µM]
CCCc1nn2c(=O)cc(COC(=O)c3ccccc3NC(=O)c3cccs3)nc2s1 | – | · | · | – | – | –[10.9 µM]
CC(C)Sc1ncc(Cl)c(C(=O)Nc2c(C(=O)Nc3ccccc3)oc3ccccc23)n1 | – | · | · | – | – | –[10.9 µM]
Nc1ccc(-c2cnc(-c3ccc(N)cc3)nc2)cc1 | 10µM | 12.6µM | – | ? | 10µM | –
